Results on 34 sequences are retold here after paper PMC7862700, “An all-to-all approach to the identification of sequence-specific readers for epigenetic DNA modifications on cytosine”.

Common to all, as to experiment: DAPPL (digital affinity profiling via proximity ligation, sequencing); 10 mM Tris-HCl pH 7.5, 50 mM NaCl, 1 mM DTT, 4% glycerol, room temperature, 30 min; GST-TFs on glutathione beads, 16-mer random dsDNA library, 0.1% formaldehyde crosslink after washing; high values mean tight binding
One assay deals with T1, FEV (Homo sapiens, UniProt Q99581 1-238).
T1 sequence: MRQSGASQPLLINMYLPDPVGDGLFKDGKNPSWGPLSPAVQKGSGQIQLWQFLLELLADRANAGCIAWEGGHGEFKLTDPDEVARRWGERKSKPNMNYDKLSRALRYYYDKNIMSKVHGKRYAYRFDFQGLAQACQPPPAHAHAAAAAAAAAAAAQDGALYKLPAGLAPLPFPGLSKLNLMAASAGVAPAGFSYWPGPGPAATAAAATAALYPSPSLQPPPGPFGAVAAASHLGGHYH
The settings on record: protein: recombinant; tags: N-terminal GST; dsDNA, one strand shown. The gist of the method:
(§1)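 The binding signal reported is, for every hexamer, its read frequency for a factor over its read frequency for the tag-only sample. Reads came from pools of yeast-expressed, GST-fused human transcription factors on glutathione beads, barcoded with DNA and mixed with that sample, which were incubated with 200 nmole of a random double-stranded 16-mer DNA library in Tris/NaCl/DTT/glycerol buffer at room temperature for 30 min. After washing, the pools were crosslinked with 0.1% formaldehyde, proximity-ligated with BsaI/T4 ligase for 1 h at 37 °C, PCR-amplified and sequenced on an Illumina NextSeq500.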

In the next assay the target is T2, ETV2 (Homo sapiens, UniProt O00321 1-342).
T2 sequence: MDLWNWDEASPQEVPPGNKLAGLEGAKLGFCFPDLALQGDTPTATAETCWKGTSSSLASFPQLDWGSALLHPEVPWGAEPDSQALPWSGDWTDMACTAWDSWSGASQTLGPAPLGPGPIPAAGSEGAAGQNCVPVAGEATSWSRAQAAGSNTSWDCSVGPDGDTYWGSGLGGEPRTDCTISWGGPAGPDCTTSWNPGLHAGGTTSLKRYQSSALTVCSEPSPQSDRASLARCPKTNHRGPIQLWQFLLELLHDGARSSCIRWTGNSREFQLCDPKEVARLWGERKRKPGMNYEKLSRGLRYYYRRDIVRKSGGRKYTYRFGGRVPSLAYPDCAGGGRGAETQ
The settings on record: protein: recombinant; tags: N-terminal GST; dsDNA, one strand shown. The gist of the method:
as §1

Another assay has as its target T3, ELF5 (Homo sapiens, UniProt Q9UKW6-2 1-255).
T3 sequence: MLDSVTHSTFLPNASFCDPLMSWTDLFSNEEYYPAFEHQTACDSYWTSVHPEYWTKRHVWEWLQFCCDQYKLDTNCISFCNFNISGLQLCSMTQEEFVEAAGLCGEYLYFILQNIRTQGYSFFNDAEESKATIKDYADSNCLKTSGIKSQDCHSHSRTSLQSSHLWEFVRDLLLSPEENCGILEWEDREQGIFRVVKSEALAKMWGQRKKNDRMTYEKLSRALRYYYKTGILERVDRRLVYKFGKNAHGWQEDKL
The note with it: protein: recombinant; tags: N-terminal GST; dsDNA, one strand shown. The procedure, abridged:
as §1

For a further assay, the target named is SPI1 (Homo sapiens, UniProt P17947 1-270). The note with it: protein: recombinant; tags: N-terminal GST; dsDNA, one strand shown. The procedure, abridged: as §1
Another assay concerns the target CRX (Homo sapiens, UniProt O43186 1-299). The settings on record: protein: recombinant; tags: N-terminal GST; dsDNA, one strand shown. The procedure, abridged:
as §1

A further assay deals with T4, FLI1 (Homo sapiens, UniProt Q01543 1-452).
T4 sequence: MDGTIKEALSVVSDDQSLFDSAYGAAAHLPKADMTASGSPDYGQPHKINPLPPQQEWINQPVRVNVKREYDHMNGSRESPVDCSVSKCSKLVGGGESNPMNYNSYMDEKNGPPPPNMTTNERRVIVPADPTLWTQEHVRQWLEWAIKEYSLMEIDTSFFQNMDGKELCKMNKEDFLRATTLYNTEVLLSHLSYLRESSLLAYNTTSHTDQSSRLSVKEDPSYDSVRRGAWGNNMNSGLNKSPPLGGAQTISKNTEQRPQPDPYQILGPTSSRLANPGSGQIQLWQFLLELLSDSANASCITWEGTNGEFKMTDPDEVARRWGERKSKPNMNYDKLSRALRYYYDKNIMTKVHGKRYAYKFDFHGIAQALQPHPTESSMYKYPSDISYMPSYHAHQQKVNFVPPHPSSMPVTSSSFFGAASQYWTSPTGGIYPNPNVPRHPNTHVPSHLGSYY
The note with it: protein: recombinant; tags: N-terminal GST; dsDNA, one strand shown. The procedure, abridged: as §1

In the next assay the target is HSF1 (Homo sapiens, UniProt Q00613 1-529). The note with it: protein: recombinant; tags: N-terminal GST; chain copies: 3; dsDNA, one strand shown. The procedure, abridged: as §1
Chain of HSF1 (Q00613 whole entry): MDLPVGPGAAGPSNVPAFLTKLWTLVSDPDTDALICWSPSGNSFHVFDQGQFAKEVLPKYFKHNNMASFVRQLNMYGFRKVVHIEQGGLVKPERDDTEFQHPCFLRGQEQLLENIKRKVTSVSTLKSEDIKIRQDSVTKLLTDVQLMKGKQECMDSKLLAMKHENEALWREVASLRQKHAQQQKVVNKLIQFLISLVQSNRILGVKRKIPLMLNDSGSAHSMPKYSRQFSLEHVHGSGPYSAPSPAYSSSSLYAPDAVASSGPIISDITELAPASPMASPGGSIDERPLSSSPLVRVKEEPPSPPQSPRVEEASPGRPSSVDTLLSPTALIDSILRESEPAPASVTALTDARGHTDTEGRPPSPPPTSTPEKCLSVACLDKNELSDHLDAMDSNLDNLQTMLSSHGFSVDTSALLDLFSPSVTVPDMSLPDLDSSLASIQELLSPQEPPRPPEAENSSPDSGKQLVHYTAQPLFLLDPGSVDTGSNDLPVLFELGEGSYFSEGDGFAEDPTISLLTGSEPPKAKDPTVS

Chain of CRX (O43186 whole entry): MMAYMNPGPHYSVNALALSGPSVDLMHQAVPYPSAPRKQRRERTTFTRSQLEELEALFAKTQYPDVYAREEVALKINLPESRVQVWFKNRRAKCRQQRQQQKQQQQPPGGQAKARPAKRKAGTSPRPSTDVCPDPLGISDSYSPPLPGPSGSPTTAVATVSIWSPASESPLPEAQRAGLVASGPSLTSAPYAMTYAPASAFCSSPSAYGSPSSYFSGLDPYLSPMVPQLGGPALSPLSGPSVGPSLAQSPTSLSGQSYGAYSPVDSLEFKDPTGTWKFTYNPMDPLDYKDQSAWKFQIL

In the case of GAAACC, the binding signal with FEV was 1.08 fold enrichment (6-mer frequency, TF over GST control); with ETV2, 1.06 fold enrichment (6-mer frequency, TF over GST control); in the assay with ELF5 it was 1.03 fold enrichment (6-mer frequency, TF over GST control).
In the case of GTGCCT, the binding signal with SPI1 is 1.15 fold enrichment (6-mer frequency, TF over GST control); in the assay with ETV2, 1.22 fold enrichment (6-mer frequency, TF over GST control).
On to TAGGCC, for which the binding signal with FEV is 1.05 fold enrichment (6-mer frequency, TF over GST control); with CRX, 1.21 fold enrichment (6-mer frequency, TF over GST control).
Consider CCACCG, for which the binding signal in the assay with SPI1 is 1.04 fold enrichment (6-mer frequency, TF over GST control); in the assay with FEV, 1.26 fold enrichment (6-mer frequency, TF over GST control); with ELF5, 1.02 fold enrichment (6-mer frequency, TF over GST control).
For the sequence GTACCA, the binding signal is 1.11 fold enrichment (6-mer frequency, TF over GST control) with SPI1 and 1.01 fold enrichment (6-mer frequency, TF over GST control) in the assay with FEV.
GTTGGT: the binding signal in the assay with SPI1 is 1.02 fold enrichment (6-mer frequency, TF over GST control).
In the case of CATAGC, the binding signal in the assay with ETV2 was 1.06 fold enrichment (6-mer frequency, TF over GST control).
ATAGGG: the binding signal with SPI1 is 1.19 fold enrichment (6-mer frequency, TF over GST control); with ETV2 it was 1.08 fold enrichment (6-mer frequency, TF over GST control); with ELF5, 1.02 fold enrichment (6-mer frequency, TF over GST control).
Consider TATGAG, for which, in the assay with CRX, the binding signal was 1.1 fold enrichment (6-mer frequency, TF over GST control).
Take GCCGGA: the binding signal with FEV is 1.59 fold enrichment (6-mer frequency, TF over GST control); in the assay with ELF5, 1.05 fold enrichment (6-mer frequency, TF over GST control).
Regarding ATCCGT, the binding signal with FEV is 1.1 fold enrichment (6-mer frequency, TF over GST control); in the assay with CRX, 1.08 fold enrichment (6-mer frequency, TF over GST control); in the assay with ELF5, 1.17 fold enrichment (6-mer frequency, TF over GST control).
As to CATAGT, the binding signal with ELF5 is 1 fold enrichment (6-mer frequency, TF over GST control).
Regarding CTGTAG, the binding signal in the assay with ELF5 was 1.01 fold enrichment (6-mer frequency, TF over GST control).
Take AAACAG: the binding signal is 1.13 fold enrichment (6-mer frequency, TF over GST control) with SPI1 and 1.03 fold enrichment (6-mer frequency, TF over GST control) in the assay with ELF5.
Take CAGTTC: the binding signal with SPI1 is 1.08 fold enrichment (6-mer frequency, TF over GST control); in the assay with ELF5, 1 fold enrichment (6-mer frequency, TF over GST control).
As for ATAGGC, the binding signal with FEV was 1.07 fold enrichment (6-mer frequency, TF over GST control); with CRX, 1.14 fold enrichment (6-mer frequency, TF over GST control).
For GACCGG, the binding signal in the assay with FEV is 2.09 fold enrichment (6-mer frequency, TF over GST control); in the assay with ELF5, 1.08 fold enrichment (6-mer frequency, TF over GST control).
In the case of AGCGTC, the binding signal with SPI1 is 1.06 fold enrichment (6-mer frequency, TF over GST control); with FEV, 1.04 fold enrichment (6-mer frequency, TF over GST control); with ELF5, 1.04 fold enrichment (6-mer frequency, TF over GST control).
Turning to GGACTT, the binding signal with SPI1 is 1.2 fold enrichment (6-mer frequency, TF over GST control); with FEV it was 1.4 fold enrichment (6-mer frequency, TF over GST control); with ETV2, 1.19 fold enrichment (6-mer frequency, TF over GST control); in the assay with CRX, 1.08 fold enrichment (6-mer frequency, TF over GST control); with ELF5, 1.24 fold enrichment (6-mer frequency, TF over GST control).
Turning to AACTGT, the binding signal in the assay with ETV2 is 1.15 fold enrichment (6-mer frequency, TF over GST control).
Take CCAAGT: the binding signal with FLI1 is 1.02 fold enrichment (6-mer frequency, TF over GST control).
Regarding AGTACC, the binding signal in the assay with SPI1 was 1.03 fold enrichment (6-mer frequency, TF over GST control); in the assay with ETV2 it was 1.03 fold enrichment (6-mer frequency, TF over GST control); with ELF5, 1.02 fold enrichment (6-mer frequency, TF over GST control).
GCCCGG: the binding signal with FEV was 1.04 fold enrichment (6-mer frequency, TF over GST control); in the assay with ELF5 it was 1.05 fold enrichment (6-mer frequency, TF over GST control).
Turning to GGCTAT, the binding signal with SPI1 was 1.03 fold enrichment (6-mer frequency, TF over GST control); with FEV, 1.06 fold enrichment (6-mer frequency, TF over GST control); in the assay with ETV2, 1.06 fold enrichment (6-mer frequency, TF over GST control); with ELF5 it was 1.02 fold enrichment (6-mer frequency, TF over GST control).
As to TGGTCG, the binding signal with ETV2 was 1.08 fold enrichment (6-mer frequency, TF over GST control).
For the sequence TGATAG, the binding signal with FLI1 was 1.14 fold enrichment (6-mer frequency, TF over GST control); with SPI1, 1.01 fold enrichment (6-mer frequency, TF over GST control); in the assay with HSF1, 1.02 fold enrichment (6-mer frequency, TF over GST control); in the assay with ETV2, 1.09 fold enrichment (6-mer frequency, TF over GST control); in the assay with CRX it was 1.01 fold enrichment (6-mer frequency, TF over GST control).
Take AGCTAG: the binding signal with FLI1 was 1.05 fold enrichment (6-mer frequency, TF over GST control); with SPI1 it was 1.08 fold enrichment (6-mer frequency, TF over GST control); with HSF1 it was 1.21 fold enrichment (6-mer frequency, TF over GST control); with ETV2 it was 1.12 fold enrichment (6-mer frequency, TF over GST control); with CRX it was 1 fold enrichment (6-mer frequency, TF over GST control).
As for CCCCAG, the binding signal with FLI1 was 1.07 fold enrichment (6-mer frequency, TF over GST control); with SPI1, 1.04 fold enrichment (6-mer frequency, TF over GST control); with HSF1, 1.03 fold enrichment (6-mer frequency, TF over GST control); in the assay with ETV2, 1.04 fold enrichment (6-mer frequency, TF over GST control).
Take TGAAGA: the binding signal in the assay with FLI1 was 1 fold enrichment (6-mer frequency, TF over GST control); with HSF1 it was 1.09 fold enrichment (6-mer frequency, TF over GST control); with CRX it was 1 fold enrichment (6-mer frequency, TF over GST control).
Turning to GCTAGT, the binding signal is 1.1 fold enrichment (6-mer frequency, TF over GST control) with FLI1; 1.13 fold enrichment (6-mer frequency, TF over GST control) with SPI1; 1.03 fold enrichment (6-mer frequency, TF over GST control) with FEV; 1.12 fold enrichment (6-mer frequency, TF over GST control) with HSF1; 1.07 fold enrichment (6-mer frequency, TF over GST control) with ETV2.
Regarding TGAATC, the binding signal with FLI1 was 1.03 fold enrichment (6-mer frequency, TF over GST control); with SPI1, 1.11 fold enrichment (6-mer frequency, TF over GST control); with HSF1, 1.03 fold enrichment (6-mer frequency, TF over GST control); with CRX, 1.08 fold enrichment (6-mer frequency, TF over GST control).
On to TGGATA, for which the binding signal was 1.08 fold enrichment (6-mer frequency, TF over GST control) with FLI1; 1.03 fold enrichment (6-mer frequency, TF over GST control) with FEV; 1.2 fold enrichment (6-mer frequency, TF over GST control) with HSF1; 1.02 fold enrichment (6-mer frequency, TF over GST control) in the assay with ETV2; 1.34 fold enrichment (6-mer frequency, TF over GST control) with CRX; 1.04 fold enrichment (6-mer frequency, TF over GST control) with ELF5.
As for GTAAGC, the binding signal with FLI1 was 1.02 fold enrichment (6-mer frequency, TF over GST control); with HSF1, 1.04 fold enrichment (6-mer frequency, TF over GST control); with CRX, 1.51 fold enrichment (6-mer frequency, TF over GST control).
For the sequence TTAAGA, the binding signal in the assay with FLI1 was 1.05 fold enrichment (6-mer frequency, TF over GST control); with SPI1, 1.03 fold enrichment (6-mer frequency, TF over GST control); in the assay with FEV it was 1.01 fold enrichment (6-mer frequency, TF over GST control); with HSF1 it was 1.95 fold enrichment (6-mer frequency, TF over GST control); in the assay with ETV2, 1.15 fold enrichment (6-mer frequency, TF over GST control); with CRX, 2.97 fold enrichment (6-mer frequency, TF over GST control).
